Measurements reported in PubChem BioAssay AID1671190 (National Center for Advancing Translational Sciences (NCATS), 2021).
In all, about 580,000 compounds went through this assay and about 6,100 (1.1%) were called active. About 15% were inconclusive and are not listed. This excerpt belongs to a sample that is enriched for actives. Values without a mark were called inactive. Calls come from the whole dose curve; as a rule, active = well fitted inhibition curve with a large enough effect; inconclusive = small, poorly fitted or top-dose-only effect, or another doubt; inactive = no such curve, though single readings can be large or run the other way.

Each compound was assayed against Polyunsaturated fatty acid lipoxygenase ALOX12 (Homo sapiens) (UniProt P18054) (assay: Primary qHTS assay for inhibitors of human arachidonate 12S-lipoxygenase (ALOX12): Round 2). Details: purified 12hLO, xylenol orange hydroperoxide absorbance; series mostly up to 108 µM; activity change, negative = inhibition: at the top concentration.
Text: Assay Provider: Theodore R. Holman Ph.D. University of California, Santa Cruz, California Human lipoxygenase 12hLO is a member of the closely related lipoxygenase family of enzymes which catalyze the site-specific oxidation of arachidonic acid to various hormone precursor molecules and as such is a candidate for drug development in a variety of disease areas, such as cancer and inflammation. Inhibition of 12hLO activity was screened by utilizing arachidonic acid as a substrate. The extent of hydroperoxide product formation was measured by a secondary chromogenic reaction in which xylenol orange (XO, Sigma-Aldrich, cat. number 39,818-7) reacts with the ferric ions produced from the reaction between the hydroperoxide and ferrous ions. The Fe (III)-XO complex is characterized with red-shifted absorbance at 560 nm. A purified preparation of human 12hLO was supplied by Dr. Holman laboratory, University of California, Santa Cruz.
PROTOCOL TABLE SEQUENCE No. (e.g., 1, 2, 3, etc.); […] (e.g., Cells, Incubation, Reagent, etc.); VALUE; DESCRIPTION 1; Enzyme; 3 uL; 150 nM 12hLO enzyme solution dispensed in 1536-well Greiner black, clear bottom plates. 2; Compound; 23 nL; compounds and controls were added. 3; Incubate; 15 min; room temperature. 4; Substrate; 1 uL; 40 uM arachidonic acid (final concentration). 5; Incubate; 30 min; room temperature. 6; Reagent; 4 uL; Fe-XO solution was added to each well. 7; Incubation; 30 min; room temperature 8; Detector; absorbance; Read 1 at 405 nm absorbance using ViewLux (Perkin-Elmer) CCD imager. 9; Detector; absorbance; Read 2 at 573 nm absorbance using ViewLux (Perkin-Elmer) CCD imager. NOTES (numbers refer to sequence above) 1; 150 nM 12hLO (final concentration) in buffer solution (25 mM Hepes, 0.01% Triton X-100, pH 7.0) was dispensed in columns 1, 2, 5-48. Column 1 is neutral (100% activity). Buffer only was dispensed in columns 3 and 4 as no enzyme negative controls. The plates were covered with metal lids with gas-exchange holes. 2; Compounds were pin transferred via a Kalypsys Pin Tool (Wako USA) in column 5-48. Control compound was transferred in column 2, titration of nordihydroguaiaretic acid (NDGA, Sigma-Aldrich, N5023) with top concentration of 20 mM in DMSO then 1:3 dilution in duplicate. Dilution factor of 23 nL into 4 uL final assay volume. 3; Covered assay plates were incubated for 15 min at room temperature. 4; Substrate was added to start the reaction; 40 uM arachidonic acid (Sigma-Aldrich, St. Louis, MO) was dispensed throughout the plate. 6; Chromogenic detection reagent solution (divalent iron/xylenol orange, Fe-XO) was added to each well: 200 uM xylenol orange, 300 uM ferrous ammonium sulfate prepared freshly in 50 mM sulfuric acid. 8, 9; Two absorbance readouts were obtained at 405 nm and at 573 nm using a ViewLux high-throughput CCD plate imager (Perkin-Elmer). The 573 to 405 (Read 2 / Read 1) absorbance ratio was used to compute reaction progress.
% is set by controls: 0 for no effect and ±100 for the full control effect; potency is the fitted concentration of half-maximal effect.

Sequence of Polyunsaturated fatty acid lipoxygenase ALOX12 (Homo sapiens) (P18054 whole entry, looked up): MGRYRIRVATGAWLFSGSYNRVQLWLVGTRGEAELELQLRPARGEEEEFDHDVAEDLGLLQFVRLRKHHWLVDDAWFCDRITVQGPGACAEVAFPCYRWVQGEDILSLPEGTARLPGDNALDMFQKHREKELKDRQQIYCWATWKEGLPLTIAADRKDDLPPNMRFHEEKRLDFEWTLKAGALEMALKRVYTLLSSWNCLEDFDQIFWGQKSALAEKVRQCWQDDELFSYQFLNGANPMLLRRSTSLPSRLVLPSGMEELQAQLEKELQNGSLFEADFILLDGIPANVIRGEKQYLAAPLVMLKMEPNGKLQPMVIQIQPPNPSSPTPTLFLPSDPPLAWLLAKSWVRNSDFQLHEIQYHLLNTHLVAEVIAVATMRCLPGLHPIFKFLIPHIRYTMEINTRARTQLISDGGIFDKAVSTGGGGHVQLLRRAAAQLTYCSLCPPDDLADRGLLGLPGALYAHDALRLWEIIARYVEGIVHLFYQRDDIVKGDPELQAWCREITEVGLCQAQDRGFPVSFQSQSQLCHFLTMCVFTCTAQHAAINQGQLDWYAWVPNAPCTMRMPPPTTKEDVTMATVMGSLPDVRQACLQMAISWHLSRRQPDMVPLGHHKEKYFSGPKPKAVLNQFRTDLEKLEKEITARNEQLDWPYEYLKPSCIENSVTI

| SMILES | activity change, negative = inhibition | Potency |
| --- | --- | --- |
| CC(=O)CCC1=C(C)CCCC1(C)C | 65.1% [at 176 µM] | – |
| CCCCCCN1CCN(C2CN(Cc3cn(Cc4ccc(F)cc4)nn3)S(=O)(=O)C2)CC1 (configuration not stated) | -57.1% | – |
| COc1ccc(CCNC(=O)CSc2nc(C)nc3c2oc2ccccc23)cc1OC | 0% | – |
| N#Cc1cc(NCC(=O)N2CCNC2=O)ccc1Cl | 14.5% | – |
| COc1cccc(-c2nc3nc(C)cc(C)n3c2NC2CCCCC2)c1 | -25% | – |
| O=C(Cc1ccc(F)cc1)N1CCC2(CC1)NC(=O)N(c1ccccc1)N2 | – | 5.01 µM (active) |
| Cc1ccc(CN(CC(=O)NCC2CCCO2)C2CC2)cc1 (configuration not stated) | -1.52% | – |
| COc1ccccc1NC(=O)c1cc2ccccc2cc1OCC(N)=O | – | 35.5 µM (active) |
| CCN(CC)S(=O)(=O)c1ccc(NC(=O)CC2c3ccccc3C=CN2C(C)=O)cc1 (configuration not stated) | -42.3% | – |
| COc1ccccc1NC(=O)C(=O)NCc1ccccc1 | -7.75% | – |
| CC1=C[C@@H](CNCC(C)C)[C@H](C(C)C)C[C@H]1Cc1nc2c(C)cccc2[nH]1 | 14.2% [at 176 µM] | – |
| Cn1c(SCC(=O)N2CCc3ccccc32)nnc1-c1ccc(F)cc1 | -7.62% | – |
| COCCNC(=O)COc1cc(O)c2c(=O)cc(-c3ccccc3)oc2c1 | -16.7% | – |
| COc1cc(Br)c(/C=C(/C#N)C(=O)c2ccccc2)cc1O | – | 10 µM (active) |
| CCCCCOc1ccc2c(C)c(CCC(C)C)c(=O)oc2c1 | -5.84% | – |
| O=C(Oc1ccccc1Cl)c1ccc(N2CCOCC2)c([N+](=O)[O-])c1 | -10% | – |
| O=C(COC(=O)Cc1ccc(F)cc1)Nc1cc(S(=O)(=O)N2CCOCC2)ccc1N1CCCC1 | 10.8% | – |
| Cc1ccccc1NC(=O)c1cc2cc([N+](=O)[O-])ccc2oc1=O | 14.5% | – |
| Cc1cc(NC(=O)CCN2CCN(Cc3ccccc3)CC2)ccc1Br | – | 3.16 µM (active) |
| Cc1ccc(-c2csc(-c3cc4c([nH]c3=O)CC(c3ccco3)CC4=O)n2)cc1 (configuration not stated) | – | 2.24 µM (active) |
| COc1ccccc1NC(=O)c1cc2c(OC)c(OC)c(OC)cc2[nH]1 | 17.8% | – |
| Cc1noc(/C=C/c2ccco2)c1S(=O)(=O)N1CCC(C(=O)Nc2ccc(Cl)cn2)CC1 | -15.1% | – |
| COc1cccc(Oc2coc3cc(OC)ccc3c2=O)c1 | 21.4% | – |
| CCn1nc(C(=O)Nc2ccccc2Oc2ccccc2)c2ccccc2c1=O | 25.4% | – |
| CC1(c2ccccc2)N(Cc2ccccc2F)C(=O)OC12CCN(Cc1c[nH]c3ccccc13)CC2 (configuration not stated) | – | 28.2 µM (active) |
| CCc1ccc(NC2Nc3cc(C)nn3S2)cc1 (configuration not stated) | – | 25.1 µM (active) |

| SMILES | activity change, negative = inhibition | Potency |
| --- | --- | --- |
| CN(C)C(=O)c1ccc(OCc2coc(-c3ccccc3)n2)cc1 | 2.11% | – |
| COc1ccc(C(=O)OCc2ccc(Br)cc2)c(OC)c1 | -24.9% | – |
| FC(F)(F)c1ccc(-n2cn[nH]c2=S)cc1 | 2.96% | – |
| COc1ccc(/C=N/OCc2ccccc2C#N)c(OC)c1 | 10.2% | – |
| COc1ccc(C2CCCCCN2C(=O)CCn2ncc(=O)c3ccccc32)cc1 (configuration not stated) | 1.87% | – |
| COc1ccccc1CNc1ncnc2ccc(-c3ccc4c(c3)OCO4)cc12 | -18.3% | – |
| Cc1csc2nc(COc3ccc(NC(=O)COc4ccccc4)cc3)cc(=O)n12 | -26.8% | – |
| COc1nc(NCc2ccc(Cl)cc2)nc(OC)n1 | 0% | – |
| CO/N=C(/C(=O)N[C@@H]1C(=O)N2C(C(=O)O)=C(Cn3nnc(C)n3)CS[C@H]12)c1csc(N)n1 | -8.52% [at 22.9 µM] | – |
| CCc1nc2ccc(C(=O)NCc3ccc(OC)cc3)cn2c1N(CC)Cc1cccc(Br)c1 | -13.1% | – |
| NC(=O)Cc1csc(NC(=O)CCc2ncc(-c3ccc(Cl)cc3Cl)o2)n1 | 5.2% | – |
| Cc1ccccc1-c1cc(-c2ccccc2C)[nH]n1 | -23.8% | – |
| COCCn1nc2n(c1=O)CCN(S(=O)(=O)c1ccc(Cl)s1)CC2 | 7.1% | – |
| CCC1CCCCN1C(=O)Cn1cccc1-c1nc(-c2ccc(F)cc2)no1 (configuration not stated) | 6.64% | – |
| CN(C)C(=O)c1nc2ccc(Cl)cn2c1CNCc1cccc(OC(F)(F)F)c1 | -10% | – |
| CCN(Cc1nc(-c2ccc(OC)c(OC)c2)no1)C(=O)Nc1cccc2ccccc12 | 6.76% | – |
| CC(C)CN1CCOC(CNC(=O)N2CCN(S(=O)(=O)c3ccc(C#N)cc3)CC2)C1 (configuration not stated) | 11.8% | – |
| CC(C)C(=O)NC(NC(=S)Nc1ccccc1)C(Cl)(Cl)Cl (configuration not stated) | -14.2% | – |
| CC/C(=C(/c1ccccc1)c1ccc(OCC[N+](C)(C)C)cc1)c1ccccc1 | – | 44.7 µM (active) |
| Nc1ccc(-c2cc(C(=O)O)c3cc(Cl)ccc3n2)cc1 | -28.1% | – |
| COC(=O)c1ccc2nc(-c3cccc(Br)c3)c(Cc3ccccc3C(F)(F)F)n2c1 | 0% | – |
| COC(=O)C1=C(C)NC(=O)C1(NC(=O)c1ccccc1F)C(F)(F)F (configuration not stated) | 4.24% | – |
| CCCCCCCOc1ccc(C(=O)Oc2cncc(Cl)c2)cc1 | 11.3% | – |
| COCC1CN(Cc2cn(C)c3ccc(OC)cc23)CC12CCNCC2 (configuration not stated) | 19% | – |
| CC(=O)NC1(C)CCN(Cc2cccc(-c3ccc(C(=O)c4ccccc4)cc3)c2)C1 (configuration not stated) | – | 39.8 µM (active) |
| Cc1ccc(CSc2nc(-c3ccccc3)c(C#N)c(=O)[nH]2)cc1 | – | 39.8 µM (active) |
